BAZ2B inh = BAZ2B (human) inhibition; Q9UIF8; AlphaScreen BAZ2B-H3K14Ac peptide displacement; Potency, µM (titrated, usually from 114 µM), for the others: at the highest dose activity change, negative = inhibition, most hits filed as inhibitors; hit rate 4.4% among 360,000; AID 504333; further: on the % scale 0 is the no-effect control and ±100 the full control effect; nearly all actives have a fitted effect of over 60% in size
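Complex of BAZ2B and biotin-H3K14Ac (50 nM apiece) forms over 30 min at RT, then faces library compounds up to 110 uM for another 30 min; AlphaScreen beads added, 20 min dark incubation, luminescence read.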
Sfp inh = Sfp phosphopantetheinyl transferase inhibition | Q9F4F7 | Biochemical Sfp PPTase activity, qHTS | Potency, µM, for the others: largest response in the series, negative = inhibition, most hits filed as inhibitors | hit rate 3.5% among 310,000 | AID 1490;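 further: the enzyme is Sfp with the accession as filed and its product quenches rhodamine fluorescence; 0% = enzyme reaction without inhibitor and -100% = no enzyme wells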
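Sfp 15 nM + cpd, 15 min RT; start w/ rhodamine-CoA 5 uM, BHQ-2-YbbR 12.5 uM (final); 50 mM Hepes pH 7.6, 10 mM MgCl2, 0.01% NP-40, 0.01% BSA; read 525/598 nm at 0 and 30 min.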
G9a block = blocks human histone lysine methyltransferase G9a. G9a H3K9 monomethylation, AlphaScreen, 2 h. Q96KQ7. AID 504332. hit rate 8.8% among 350,000. Potency, µM (top dose mostly 102 µM), for the others: at the top dose activity, negative = inhibition, actives largely listed as inhibitors; further: on the % scale 0 is the no-effect control and ±100 the full control effect; nearly all actives have a fitted effect of over 75% in size
Target sequence (Q96KQ7 913-1193 limits assumed): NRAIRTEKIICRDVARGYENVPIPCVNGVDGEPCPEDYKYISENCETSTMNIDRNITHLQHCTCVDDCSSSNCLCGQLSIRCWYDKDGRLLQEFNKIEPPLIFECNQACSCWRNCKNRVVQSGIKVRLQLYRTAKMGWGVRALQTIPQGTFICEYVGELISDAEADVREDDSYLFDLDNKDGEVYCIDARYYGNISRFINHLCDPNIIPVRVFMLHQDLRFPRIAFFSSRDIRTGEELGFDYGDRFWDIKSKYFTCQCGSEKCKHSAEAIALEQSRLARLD
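Readings reflect AlphaScreen signal from monomethyl-H3K9 antibody detection. HMT at 20 nM; substrate b-H3K9 500 nM; cofactor SAM 20 uM; 2 h RT reaction; compounds tested as titrations in qHTS with 15 min preincubation.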
TDP1 inh = blocks human tyrosyl-DNA phosphodiesterase 1; Q9NUW8; recombinant TDP1, AlphaScreen DNA substrate cleavage; Potency, µM (series often up to 130 µM), without a hit: top-dose activity change, negative = inhibition, actives largely listed as inhibitors; hit rate 0.28% among 350,000; further: on the % scale 0 is the no-effect control and ±100 the full control effect; nearly all actives have a fitted effect of over 40% in size
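Tdp1 1 nM final; 15 min RT w/ cpd; substrate 15 nM, 5 min; beads 10 ug/ml, 10 min; AlphaScreen read. Neg ctrl: no enzyme.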
JMJD2A Tudor = JMJD2A Tudor domain (human) inhibition; hit rate 4.4% among 390,000; AlphaScreen JMJD2A-Tudor / H3K4me3 peptide binding; O75164; Potency, µM (series often up to 114 µM), for the others: at the highest dose activity change, negative = inhibition, hits mostly inhibitors; further: on the % scale 0 is the no-effect control and ±100 the full control effect; nearly all actives have a fitted effect of over 50% in size
HP1b chromo inh = HP1-beta chromodomain-methylated histone interaction inhibition; P83916; AlphaScreen HP1-beta / biotin-H3K9me3 peptide binding; Potency, µM (highest dose often 114 µM), without a hit: top-dose activity change, negative = inhibition, usual class: inhibitors; hit rate 0.56% among 390,000; further: nearly all actives have a fitted effect of over 70% in size
Target sequence (P83916 whole entry, looked up): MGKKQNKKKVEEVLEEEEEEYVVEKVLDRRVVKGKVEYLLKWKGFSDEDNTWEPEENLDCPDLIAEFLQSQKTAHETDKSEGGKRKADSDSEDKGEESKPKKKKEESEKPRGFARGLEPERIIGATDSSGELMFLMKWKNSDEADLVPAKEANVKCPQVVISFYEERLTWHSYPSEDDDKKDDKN
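AlphaScreen: HP1-beta (50 nM) preformed 30 min with biotin-H3(1-18)K9me3 peptide (50 nM) in PBS pH 7.4, 0.01% Tween-20. Compound added for 30 min at RT, then streptavidin donor/nickel chelate acceptor beads (10 ug/mL) for 30 min.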
Active calls of the source: *; u = inconclusive; x = no result shown; [ ] = remark or other dose. Rows were chosen to be rich in hits. Some 12% of all compounds tested hit in one or more screens of this group. The call rests on the fitted dose curve; in most records, active means well fitted curve in the direction sought with a large enough effect; inconclusive means small, poorly fitted or top-dose-only effect, or another doubt; inactive means no such curve, though single readings can be large; an effect the other way counts as inactive or inconclusive. Potency means the concentration at half of the fitted maximal effect.

SMILES	BAZ2B inh	Sfp inh	G9a block	TDP1 inh	JMJD2A Tudor	HP1b chromo inh
Cc1ccc(S(=O)(=O)Cn2nnnc2CN(Cc2ccco2)Cc2cccs2)cc1	-1%	14%	20µM*	4%[56.1 µM]	-7%	15%
CCOc1cc(/C=C(\C#N)C(=O)Nc2ccccc2C(=O)O)ccc1OC(=O)c1ccc(C)cc1	2%	-12%	x	0%	50µM*	14%
Nc1nc(Nc2ccccc2)nc(N2CCCC2)c1[N+](=O)[O-]	u	5%	-7%	x	u	-10%
c1ccc(Cn2nnc3c(Nc4ccc5c(c4)OCO5)nc(C4CC4)nc32)cc1	u	89µM*	-18%[59 µM]	9%	-35%	7%
O=C(Nc1cccc([N+](=O)[O-])c1)c1cc2ccccc2cc1O	50µM*	0%	u	3%	-7%[11.4 µM]	36%
CC(=O)NC1=NN(C(C)=O)C(c2ccccc2)S1 (centres undefined)	-13%	6%	2%	8%	11µM*	-24%
CCOC(=O)c1cccc(NS(=O)(=O)c2cc(Br)cc3c2N(C(=O)C2CC2)CC3)c1	-16%	x	6%[59 µM]	6%	-13%	56%
O=C(CCc1ccccc1)NNC(=S)NC(=O)c1ccccc1	2%[57.1 µM]	u	4.5µM*	9%	28µM*	-4%
O=S(=O)(c1ccccc1F)N1CCN(c2nc(-c3cccs3)nc3ccccc23)CC1	x	x	x	1%	-8%	21%
Cc1ccc(/C=N/Nc2nnc(Cl)c3ccccc23)cc1	u	-26%	45µM*	9%	-28%	22%
Cc1ccc(-c2cc(-c3ccccc3)c(C#N)c(SCC(O)CS(=O)(=O)Cc3ccccc3)n2)cc1 (centres undefined)	-8%	x	u	-5%[12.3 µM]	-15%	-2%
C=CCSc1nc(C)cc2c1C(=O)OC2	6%	13%	5%	-1%	-17%	46%
Cc1c(N=NC2=C(O)CC(C)(C)CC2=O)cc2c(c1[N+](=O)[O-])C(C)(C)CC2(C)C	u	23%	u	x	22µM*	u
COc1ccc(OC)c(Cc2nnc(CCC(=O)NCc3ccc(C)s3)o2)c1	u	0%	25µM*	-3%	-9%	10%
COc1ccc(NC(=O)CSc2nnc(C)c3ccccc23)cc1	-29%	0%	50µM*	5%	-22%	19%[57 µM]
C=CCn1c(SCCC)nc2ccccc2c1=O	x	x	x	x	58%[57.1 µM]	79%[57 µM]
CCOC(=O)CSC1=C(C#N)C(c2ccc3c(c2)OCO3)CC(=O)N1 (centres undefined)	0%	-6%	-20%[59 µM]	7%	5%[11.4 µM]	33%
COC(=O)c1sc(NC(=O)CSc2nc3cccnc3n2C)nc1C	-20%	11%	5%	x	-6%	10%
COc1cccc(NC(=S)NNC(=O)C(C)n2nc(C)c([N+](=O)[O-])c2C)c1 (centres undefined)	-4%[57.1 µM]	21%	40µM*	8%	-6%	19%
CN(C)S(=O)(=O)c1cccc(NC(=O)c2ccc(S(=O)(=O)N3CCCCC3)cc2)c1	7%	x	u	x	89µM*	19%
O=C(NCCCn1ccnc1)C(=O)NCC1OCCCN1S(=O)(=O)c1ccccc1 (centres undefined)	14µM*	13%	17%[59 µM]	-3%	-9%	12%
NNc1ccc2nncn2n1	-13%	u	50µM*	x	-4%	17%
N#CC1=C(N)N(c2ccc(Cl)cc2)C2=C(C(=O)CCC2)C1c1cc(CN2CCOCC2)cs1 (centres undefined)	u	x	-19%[59 µM]	-2%	-23%	-1%
CC(C)=CCCC1=CC[C@H](C(=O)O)[C@H](C(=O)O)C1	x	9%	x	-2%	x	x
N#Cc1c(Nc2ccc(F)cc2)sc(C(=O)c2ccccc2)c1N	-11%	-6%	-24%	7%	-19%	22%
SMILES	BAZ2B inh	Sfp inh	G9a block	TDP1 inh	JMJD2A Tudor	HP1b chromo inh
CCN(CCO)c1ccc(NC(=S)Nc2cccc(S(=O)(=O)N(C)C)c2)cc1	u	50µM*	u	0%	-9%[11.4 µM]	-18%
CN(CCOC(=O)/C=C/c1ccco1)Cc1ccccc1	35µM*	20µM*	14µM*	10µM*	25µM*	u
COc1ccccc1-c1cn[nH]c(=S)n1	-36%	45µM*	u	5%	50µM*	u
COc1cccc(N=Cc2c[nH][nH]c2=O)c1	-9%	14%	x	1%	56µM*	-11%
O=C(c1ccccc1O)N1CCOCC1	-2%	12%	-1%[59 µM]	-1%	2%	33%
Cc1ccc(-n2nnnc2C(Cl)(Cl)c2nnnn2-c2ccc(C)cc2)cc1	u	3.2µM*	u	7%	-28%	u
Cn1c(C(=O)NCCN2CCCCCC2)cc2c(=O)n(C)c3ccccc3c21	u	-25%	35µM*	-3%	-31%	42%
O=S(=O)(c1ccc(Br)cc1)c1nc(-c2cccs2)oc1SCc1ccccc1F	-6%	x	5%[59 µM]	0%	-6%	31%
CC1(C)CC(=O)C(CC2=C(O)CC(C)(C)CC2=O)C(=O)C1	10%	u	u	1%	-31%	34%
O=C(NCCNC1CCCCC1)c1ccco1	u	-5%	45µM*	4%	3.5µM*	u
Cc1ccc(C)c(N2CCN(S(=O)(=O)c3c(C)[nH]c(C)c3C(=O)N3CCCCC3)CC2)c1	-31%	12%	-1%[59 µM]	9%	-27%	34%
O=C(CN1CCN(S(=O)(=O)c2ccccc2F)CC1)N1CCc2ccccc2C1	x	x	x	5%	0.79µM*	-26%
CC(NC(=O)Nc1ccc(Br)cc1)C(C)(C)C (centres undefined)	-4%	14%	38%	5%	-7%	25%
COc1cccc2sc(N(CCN(C)C)C(=O)c3ccc(S(=O)(=O)N4CCCC4)cc3)nc12	-18%	3%	-49%	6%	-10%	-6%
Cc1nc2cc(N)ccc2n1C1CCCCC1	u	-19%	14µM*	13%	-35%	21%
CCOC(=O)c1c(C)[nH]c(C(=O)COC(=O)c2ccco2)c1C	x	x	x	-4%	-18%	30%
COc1ccc(-c2csc(NC(=O)CSc3ccc(Br)cc3)n2)c(OC)c1	u	5%	25µM*	8%	-16%	16%
Nc1ccccc1Nc1cccc(C(F)(F)F)c1	50µM*	7%	6.3µM*	6%	u	u

From PubChem
